Structures are written as SMILES. “And” between values parts separate entries of the source, which are not always exact repeats. Equal entries are not always repeated.

Assay [1] addresses Calcium/calmodulin-dependent protein kinase type II subunit alpha (Homo sapiens) (UniProt Q9UQM7). The note with it: at 1 µM.
The target in assay [2] is Calcium/calmodulin-dependent protein kinase type II subunit delta (Homo sapiens) (UniProt Q13557). The settings on record: at 0.1 µM.
Assay [3] shares this target. The settings on record: at 1 µM.
Assay [4] concerns the target T1, Calcium/calmodulin-dependent protein kinase type IV (Homo sapiens) (UniProt Q16566).
T1 sequence (whole entry): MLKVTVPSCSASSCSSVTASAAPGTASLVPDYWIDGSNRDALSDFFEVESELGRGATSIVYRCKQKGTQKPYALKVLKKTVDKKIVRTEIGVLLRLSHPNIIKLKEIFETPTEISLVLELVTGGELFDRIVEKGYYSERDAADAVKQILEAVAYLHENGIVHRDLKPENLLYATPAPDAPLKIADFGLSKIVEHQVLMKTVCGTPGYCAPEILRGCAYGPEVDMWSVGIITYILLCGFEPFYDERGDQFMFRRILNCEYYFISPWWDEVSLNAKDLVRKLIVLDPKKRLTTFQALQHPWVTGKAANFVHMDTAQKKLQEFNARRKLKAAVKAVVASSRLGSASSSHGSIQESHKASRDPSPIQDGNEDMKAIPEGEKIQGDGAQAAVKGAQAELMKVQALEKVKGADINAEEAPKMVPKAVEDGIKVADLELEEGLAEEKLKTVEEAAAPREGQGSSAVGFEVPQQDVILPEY
The note with it: at 0.1 µM.

For assay [5], the target named is T1, Calcium/calmodulin-dependent protein kinase type IV (Homo sapiens). The note with it: at 1 µM.
The target of assay [6] is T2, Serine/threonine-protein kinase Chk1 (Homo sapiens) (UniProt O14757).
T2 sequence (whole entry): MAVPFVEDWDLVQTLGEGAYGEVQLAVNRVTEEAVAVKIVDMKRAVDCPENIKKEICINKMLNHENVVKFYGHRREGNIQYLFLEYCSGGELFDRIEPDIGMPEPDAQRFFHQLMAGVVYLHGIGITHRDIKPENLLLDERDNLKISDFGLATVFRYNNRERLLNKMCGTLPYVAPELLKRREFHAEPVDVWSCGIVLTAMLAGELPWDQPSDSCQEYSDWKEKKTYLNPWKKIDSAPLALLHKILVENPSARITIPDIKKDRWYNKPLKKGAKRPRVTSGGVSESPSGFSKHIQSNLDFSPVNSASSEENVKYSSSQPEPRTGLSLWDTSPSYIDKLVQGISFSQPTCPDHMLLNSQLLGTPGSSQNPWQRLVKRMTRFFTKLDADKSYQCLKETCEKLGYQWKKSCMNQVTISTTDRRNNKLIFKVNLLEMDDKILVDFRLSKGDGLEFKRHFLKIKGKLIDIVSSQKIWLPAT
The settings on record: at 0.1 µM.

Assay [7] deals with T2, Serine/threonine-protein kinase Chk1 (Homo sapiens). The note with it: at 1 µM.
Assay [8] concerns the target Serine/threonine-protein kinase Chk2 (Homo sapiens) (UniProt O96017). The settings on record: at 0.1 µM.
Assay [9] shares this target. The settings on record: at 1 µM.
Assay [10] has as its target Death-associated protein kinase 1 (Homo sapiens) (UniProt P53355). The settings on record: at 0.1 µM.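 Note: reported figure is the mean inhibition of DAPK1.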

Chain of Death-associated protein kinase 1 (Homo sapiens) (P53355 whole entry, looked up): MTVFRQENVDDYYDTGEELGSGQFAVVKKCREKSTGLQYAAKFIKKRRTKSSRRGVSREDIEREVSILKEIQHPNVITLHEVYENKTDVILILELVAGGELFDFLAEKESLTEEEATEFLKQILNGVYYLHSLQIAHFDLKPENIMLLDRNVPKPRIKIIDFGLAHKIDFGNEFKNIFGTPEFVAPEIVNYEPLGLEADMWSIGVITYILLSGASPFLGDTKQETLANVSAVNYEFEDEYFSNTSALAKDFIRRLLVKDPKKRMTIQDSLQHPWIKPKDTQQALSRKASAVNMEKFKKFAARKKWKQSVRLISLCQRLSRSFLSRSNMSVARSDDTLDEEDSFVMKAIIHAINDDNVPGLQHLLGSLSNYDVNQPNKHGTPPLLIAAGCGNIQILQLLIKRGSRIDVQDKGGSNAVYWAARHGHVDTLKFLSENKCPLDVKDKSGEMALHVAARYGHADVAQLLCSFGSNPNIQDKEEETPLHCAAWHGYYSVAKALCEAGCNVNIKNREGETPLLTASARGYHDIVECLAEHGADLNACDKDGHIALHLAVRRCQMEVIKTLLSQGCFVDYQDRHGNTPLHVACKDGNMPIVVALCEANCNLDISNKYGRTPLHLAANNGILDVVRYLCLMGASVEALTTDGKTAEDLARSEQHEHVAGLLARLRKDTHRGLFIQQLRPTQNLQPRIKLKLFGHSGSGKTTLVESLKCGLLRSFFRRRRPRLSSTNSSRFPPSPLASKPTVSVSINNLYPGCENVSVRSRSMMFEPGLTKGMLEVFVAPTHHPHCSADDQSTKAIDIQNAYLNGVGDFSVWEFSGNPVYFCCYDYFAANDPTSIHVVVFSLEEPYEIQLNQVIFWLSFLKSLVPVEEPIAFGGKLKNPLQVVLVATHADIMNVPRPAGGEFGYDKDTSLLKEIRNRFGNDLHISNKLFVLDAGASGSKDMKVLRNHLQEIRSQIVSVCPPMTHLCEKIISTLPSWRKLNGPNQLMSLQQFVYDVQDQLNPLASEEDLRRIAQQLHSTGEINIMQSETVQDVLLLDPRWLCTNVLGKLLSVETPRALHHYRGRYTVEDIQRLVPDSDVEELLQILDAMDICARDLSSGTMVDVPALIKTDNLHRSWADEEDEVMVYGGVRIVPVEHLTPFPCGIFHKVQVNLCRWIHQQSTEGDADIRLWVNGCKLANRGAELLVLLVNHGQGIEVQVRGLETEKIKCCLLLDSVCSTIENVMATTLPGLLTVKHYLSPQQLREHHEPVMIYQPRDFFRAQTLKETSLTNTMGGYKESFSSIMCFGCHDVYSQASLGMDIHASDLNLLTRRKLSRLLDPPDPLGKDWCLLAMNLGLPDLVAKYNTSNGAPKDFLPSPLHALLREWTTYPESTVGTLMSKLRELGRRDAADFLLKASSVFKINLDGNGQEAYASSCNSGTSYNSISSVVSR
Chain of Calcium/calmodulin-dependent protein kinase type II subunit alpha (Homo sapiens) (Q9UQM7 whole entry): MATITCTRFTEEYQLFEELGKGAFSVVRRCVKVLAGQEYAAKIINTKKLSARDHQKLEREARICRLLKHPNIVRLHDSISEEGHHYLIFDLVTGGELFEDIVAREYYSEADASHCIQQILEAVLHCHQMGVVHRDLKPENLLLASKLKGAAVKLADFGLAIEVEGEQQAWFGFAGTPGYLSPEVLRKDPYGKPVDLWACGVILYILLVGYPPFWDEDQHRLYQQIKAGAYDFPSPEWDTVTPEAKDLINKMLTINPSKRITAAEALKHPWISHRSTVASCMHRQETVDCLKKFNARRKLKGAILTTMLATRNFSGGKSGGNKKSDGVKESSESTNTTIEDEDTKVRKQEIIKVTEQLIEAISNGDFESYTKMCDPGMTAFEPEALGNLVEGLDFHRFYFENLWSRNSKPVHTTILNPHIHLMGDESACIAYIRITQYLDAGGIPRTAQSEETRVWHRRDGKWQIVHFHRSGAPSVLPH
Chain of Calcium/calmodulin-dependent protein kinase type II subunit delta (Homo sapiens) (Q13557 whole entry): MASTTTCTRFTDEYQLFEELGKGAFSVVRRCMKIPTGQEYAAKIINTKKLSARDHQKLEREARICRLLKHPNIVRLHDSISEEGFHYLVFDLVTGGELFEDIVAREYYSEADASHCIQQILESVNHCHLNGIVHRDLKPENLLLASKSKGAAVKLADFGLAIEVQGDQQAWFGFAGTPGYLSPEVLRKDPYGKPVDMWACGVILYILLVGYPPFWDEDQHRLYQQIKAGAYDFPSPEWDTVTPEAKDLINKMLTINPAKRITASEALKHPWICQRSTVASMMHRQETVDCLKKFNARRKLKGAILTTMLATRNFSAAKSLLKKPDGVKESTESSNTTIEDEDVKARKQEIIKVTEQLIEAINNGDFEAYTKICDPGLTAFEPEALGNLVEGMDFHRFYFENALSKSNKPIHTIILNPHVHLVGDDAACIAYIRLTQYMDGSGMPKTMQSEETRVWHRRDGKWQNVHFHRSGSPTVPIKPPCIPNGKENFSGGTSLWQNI
Chain of Serine/threonine-protein kinase Chk2 (Homo sapiens) (O96017 whole entry): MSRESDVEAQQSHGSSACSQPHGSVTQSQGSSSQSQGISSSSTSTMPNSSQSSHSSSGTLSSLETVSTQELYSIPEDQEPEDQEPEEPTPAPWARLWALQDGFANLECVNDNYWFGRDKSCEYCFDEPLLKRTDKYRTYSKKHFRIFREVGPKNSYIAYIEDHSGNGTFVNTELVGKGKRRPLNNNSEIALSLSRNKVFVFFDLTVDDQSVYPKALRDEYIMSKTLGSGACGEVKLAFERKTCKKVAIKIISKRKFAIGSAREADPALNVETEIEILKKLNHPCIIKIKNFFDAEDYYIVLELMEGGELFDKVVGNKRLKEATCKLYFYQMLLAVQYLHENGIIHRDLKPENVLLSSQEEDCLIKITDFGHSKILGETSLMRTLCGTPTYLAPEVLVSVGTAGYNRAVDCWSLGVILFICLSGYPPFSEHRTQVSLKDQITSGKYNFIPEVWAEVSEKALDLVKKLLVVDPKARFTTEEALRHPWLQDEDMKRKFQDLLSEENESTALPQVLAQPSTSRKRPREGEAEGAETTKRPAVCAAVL

Regarding `CS(=O)(=O)CCNCc1ccc(-c2ccc3ncnc(Nc4ccc(OCc5cccc(C(F)(F)F)c5)cc4)c3c2)o1`, the inhibition in assay [1] is 2.36%; in assay [2], 3.02%; in assay [3], 7.55%; in assay [4] it was -2.56%; in assay [5], -0.39%; in assay [6] it was 5.09%. Also, the inhibition came to 7.64% in assay [7], 4.17% in assay [8], 5.4% in assay [9] and 6.71% in assay [10].
On to `Fc1cccc(COc2ccc(Nc3ncncc3C#Cc3ccccc3)cc2Cl)c1`, for which the inhibition in assay [1] is 3.65%; in assay [2], 2.79%; in [3], 2.05%; in assay [4], -2.29%; in [5] it was -4.84%; in assay [6], 3.29%. For the same compound, the inhibition in assay [7] amounted to 5.99%; in assay [8] it was 3.47%; in assay [9], 5.22%; in assay [10], 5.08%.
For `OCCCNc1nccc(-c2c(-c3ccc(F)cc3)nn3cc(C(F)(F)F)ccc23)n1`, the inhibition in assay [1] is 3.74%; in assay [2] it was 2.44%; in assay [3] it was 6.94%; in assay [4], 0.82%; in [5], 1.44%; in assay [6] it was -0.5%. For the same compound, the inhibition is -1.18% in assay [7], 2.3% in [8], 2.83% in assay [9] and -0.68% in assay [10].
In the case of `COc1cccc(-n2ncc3c(N/N=C/c4ccc(C(=O)NCCN(C)C)cc4)ncnc32)c1`, the inhibition came out at 10.4% in [1]; 8.19% in assay [2]; 36.1% in assay [3]; 0.48% in [4]; 1.87% in assay [5]; 2.47% in assay [6]. Besides, the inhibition in assay [7] was 5.69%; in assay [8], 0.95%; in [9] it was 3.14%; in assay [10], 3.46%.
Consider `CNC(=O)c1cncc(/C=C/c2ccccc2C)c1`, for which the inhibition in assay [1] is 3.24%; in assay [2], 2.3%; in assay [3], 3.14%; in assay [4], -1.31%; in assay [5] it was -2.38%; in [6] it was 5.89%. Further, the inhibition in [7] was determined as 5.73%; in assay [8], 2.11%; in assay [9] it was 3.83%; in [10] it was 6.54%.
As for `Cc1cc(O)cc(C)c1/C=C/c1cncc(C(N)=O)c1`, the inhibition in [1] came to 2.76%; in assay [2], 2.47%; in assay [3] it was 6.44%; in assay [4] it was 0.89%; in assay [5], 1.57%; in assay [6], 2.8%. Besides, the inhibition in assay [7] is 0.66%; in assay [8], 0.67%; in assay [9] it was 4%; in [10], 1.68%.
For the compound `COc1ccccc1-c1cc(/C=C2\C(=O)Nc3ncc(Br)cc32)cc(Br)c1O`, the inhibition worked out at 5.91% in [1]; 4.86% in [2]; 7.42% in [3]; 0.86% in assay [4]; 1.67% in [5]; 2.44% in assay [6]. The inhibition in assay [7] amounted to 3.84%; in assay [8], 4.82%; in [9], 6.73%; in assay [10], 0.98%.
Regarding `CN1CCC(C(=O)Nc2n[nH]c3nc(-c4ccc(O)cc4)c(Br)cc23)CC1`, the inhibition in assay [1] is 5.88% and 4.76%; in [2], 3.23% and 2.76%; in assay [3], 12.3% and 11.1%; in assay [4] it was -1.13% and 0.82%; in [5] it was -1.76% and 1.46%; in assay [6], 0.73% and 0.68%. For the same compound, the inhibition in assay [7] is 5.31% and 2.46%; in assay [8] it was 3.5% and 1.61%; in assay [9], 5.98% and 3.76%; in assay [10] it was 2.41% and 2.49%.
Regarding `N#Cc1cccc(Nc2ncc(-c3ccccc3)o2)c1`, the inhibition in assay [1] was 1.79%; in [2], 0.08%; in assay [3], 2.56%; in [4], -2.03%; in assay [5] it was -2.55%; in assay [6], 0.93%. In addition, the inhibition in assay [7] was found to be 2.48%; in [8] it was 1.04%; in assay [9], 2.58%; in [10] it was 2.18%.
As to `CCn1c(-c2nonc2N)nc2cncc(C(=O)NCCNC)c21`, the inhibition in assay [1] is -0.37%; in assay [2], 3.51%; in assay [3] it was 6.88%; in assay [4], -2.59%; in assay [5], 0.71%; in assay [6], 2.97%. Also, the inhibition in [7] was -0.23%; in assay [8], 4.63%; in assay [9], 5.44%; in assay [10] it was 3.2%.
Consider `Nc1ncnc2occ(-c3ccc(NC(=O)Nc4cc(C(F)(F)F)ccc4F)cc3)c12`, for which the inhibition in assay [1] was 3.84% and -2.75%; in assay [2], 3.01% and -3.72%; in [3] it was 4.94% and 0.29%; in assay [4] it was 0.92% and -1.47%; in assay [5] it was 6.17% and 0.48%; in assay [6], 3.39% and 0.89%. For the same compound, the inhibition in assay [7] was 3.36% and 1.22%; in assay [8], 0.48% and -3.48%; in assay [9], 2.69% and -1.74%; in assay [10], 3.18% and 0.64%.
For `CN(C)CCNC(=O)Nc1ccc(N(C)c2ccnc(Nc3ccc(CS(C)(=O)=O)cc3)n2)cc1`, the inhibition in assay [1] is 4.63%; in [2], 4.54%; in assay [3] it was 5.02%; in [4], 0.83%; in assay [5] it was -0.68%; in assay [6], 3.83%. Further, the inhibition in [7] came to 0.79%; in assay [8], 3.72%; in [9], 11.9%; in assay [10] it was 3.93%.

One may read the inhibition as the change of the read-out against control, counted positive when it falls.

Source of the values: ChEMBL document CHEMBL1961873, “Compounds: GSK PKIS; Assays: Nanosyn kinase panel” (2012).
